High-throughput results deposited in PubChem by several laboratories.
V-ATPase pHluor: alters yeast V-ATPase proton transport | response, % at 10 µM | S. cerevisiae, pHLuorin cytosolic pH fluorescence | actives 0.37% (n = 350,000); in the data active means response mostly above about 7.3%, no sharp cut-off; inactive means mostly below about 5.4%; further: actives read high
tim23-1 inh: tim23-1 yeast growth inhibition. S. cerevisiae tim23-1 growth, BacTiter-Glo luminescence, 24 h. inhibition, % at 20 µM. actives 1.3% (n = 330,000);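 active means growth inhibition of the mutant yeast at or above 50%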;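 further: temperature-sensitive mutant grown at 25 °C; plate controls were DMSO-treated mutant yeast for no effect and medium wells lacking yeast for full effect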
TIM10 inh: growth inhibitors of TIM10 yeast strain; inhibition, % at 10 µM; S. cerevisiae TIM10 strain growth, BacTiter-Glo luminescence, 24 h; actives 1.4% (n = 330,000);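 active means inhibition of 40% or more at the single tested concentration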;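 further: wild-type TIM10 isogenic control strain grown at permissive 25 °C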
NLRP3 yeast inh: inhibitors of NALP3 inflammasome in yeast | actives 0.39% (n = 330,000) | Yeast reconstituted NLRP3/ASC/caspase-1, beta-gal luminescence, 24 h | AID 2825 | inhibition, % at 10 µM;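 active means inhibition of 50% or more; inactive means inhibition below 50%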;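 further: plate controls were induced DMSO wells for no effect and uninduced yeast grown without galactose for full effect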
NALP1 inh: NALP1 inhibition. actives 0.61% (n = 280,000). inhibition, % at 10 µM. S. cerevisiae NALP1/ASC/caspase-1 growth, X-gal OD620, 72 h; in the data active means inhibition mostly above about 24%, no sharp cut-off; inactive means mostly below about 32%
tim10-1 inh: growth inhibitors of tim10-1 mutant yeast; inhibition, % at 20 µM; actives 2.2% (n = 330,000); AID 463190; S. cerevisiae tim10-1 ts strain growth, BacTiter-Glo, 24 h;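 active means inhibition of at least 40%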;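 further: mutant grown at 25 °C; 0% = DMSO wells with yeast and 100% = wells holding no yeast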
tim10-1 confirm: tim10-1 yeast growth inhibition, confirmed. inhibition, % at 20 µM. actives 56% (n = 7,400). S. cerevisiae tim10-1 ts strain growth, BacTiter-Glo, 24 h. shares compounds with tim10-1 inh;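 active means inhibition of yeast growth at or above a set limit in either of two repeat tests at 20 µM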;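 further: tim10-1 mutant grown at permissive 25 °C to find synthetic lethal compounds; 0% = DMSO yeast wells and 100% = medium wells without yeast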
tim10 confirm: confirmation of TIM10 yeast growth inhibitors; S. cerevisiae tim10 strain growth, BacTiter-Glo luminescence, 24 h; inhibition, % at 10 µM; shares compounds with TIM10 inh; AID 463215; actives 63% (n = 4,600);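 active means inhibition of yeast growth at or above a set limit in either of two replicates at 10 µM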;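 further: this counterscreen used the strain with wild-type TIM10; 0% = yeast with DMSO and 100% = medium wells lacking yeast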
tim23-1 confirm: tim23-1 yeast growth inhibition, confirmed; shares compounds with tim23-1 inh; S. cerevisiae tim23-1 growth, BacTiter-Glo luminescence, 24 h; inhibition, % at 20 µM; actives 83% (n = 4,400); AID 463218;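 active means inhibition above about 39% in either of two replicate wells at 20 µM, limit read from the data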;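 further: temperature-sensitive tim23-1 mutant grown at 25 °C; 0% = DMSO wells with yeast and 100% = medium wells without yeast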
Starred values were filed as active, the others as inactive; · = no result given. An excerpt weighted towards active compounds, which were near 4.2% of everything screened.

SMILES	V-ATPase pHluor	tim23-1 inh	TIM10 inh	NLRP3 yeast inh	NALP1 inh	tim10-1 inh	tim10-1 confirm	tim10 confirm	tim23-1 confirm
CC(=O)Oc1c(-c2ccc(Br)o2)oc2ccccc2c1=O	0	65*	73*	34	-8	53*	60*	78*	86*
COc1cc(N)c(Cl)cc1Cl	0	-2	-19	9	-12	1	·	·	·
Cc1ccc(N=C(NOCc2ccc(Cl)cc2Cl)c2nonc2N)c(C)c1	2	15	6	4	2	23	·	·	·
C=Cc1ccc(N=Cc2c(O)ccc3ccccc23)cc1	1	49	17	-8	1	27	·	·	·
O=C(OCn1ncc(Br)c(Br)c1=O)c1ccc(F)cc1	2	55*	71*	1	9	73*	65*	-14	38
Cc1nnc(C)n1/N=C/c1cc(Br)ccc1O	-1	27	-4	6	-10	14	·	·	·
C=CCOc1ccc(C(=O)/C=C2/C(=O)Nc3ccccc32)cc1	-1	88*	77*	36	3	84*	86*	90*	77*
COc1cc(OC)c2c(-c3ccccc3)cc(=O)oc2c1C(CC(=O)N1CCOCC1)c1ccc2c(c1)OCO2 (centres undefined)	0	1	-1	25	1	6	·	·	·
CCOc1ccc(Nc2nc(N)c3ccccc3n2)cc1	3	57*	46*	39	30	62*	65*	50*	65*
O=Cc1c[nH]c2cccc(OCc3ccccc3)c12	1	54*	9	19	·	59*	30*	·	18
COc1ccc(S(=O)(=O)N[C@@H](CC(C)C)C(=O)O)cc1	2	-1	3	11	4	7	·	·	·
CSc1ncccc1C(=O)Nc1nc(C(C)(C)C)cs1	1	44	18	39	6	11	·	·	·
CC1C/C(=C/c2ccco2)C(=O)/C(=C/c2ccco2)C1 (centres undefined)	·	54*	34	3	26	54*	32*	·	43*
Cc1ccccc1C(=O)NCC(C)NC(=O)c1ccccc1C (centres undefined)	-4	12	-6	9	·	-11	·	·	·
COc1cccc(/C=C/C(=O)c2cccc([N+](=O)[O-])c2)c1	2	49	19	6	-5	40	·	·	·
Cn1cc([N+](=O)[O-])c(C(=O)Nc2sc3c(c2C#N)CCC3)n1	1	56*	31	-3	14	45*	34*	·	48*
COC(=O)c1ccccc1NC(=O)CCS(=O)(=O)c1ccc(Br)s1	-2	55*	33	-11	16	44*	44*	·	47*
CCC(=O)Nc1cc2nn(-c3ccccc3)nc2cc1Cl	2	18	-2	10	26	4	·	·	·
CSc1nc2ccc(NS(=O)(=O)c3c(Cl)cccc3Cl)cc2s1	1	52*	35	24	9	43*	30*	·	57*
N/C(=N\OC(=O)c1cccs1)c1ccccc1	-3	71*	70*	5	36	65*	63*	36*	67*
Cn1c(-c2cc3c(C(F)(F)F)nn(C)c3s2)n[nH]c1=S	2	11	6	7	19	17	·	·	·
O=c1c2cc(C(F)(F)F)ccc2sn1-c1ccccc1	0	·	·	·	·	·	·	·	·
O=C(NC(=S)Nc1ccc(F)cc1)C1CCCCC1	4	42	15	27	6	23	·	·	·
CCN(Cc1ccccc1)C(c1ccncc1)c1nnnn1C(C)(C)C (centres undefined)	-2	53*	30	3	6	41*	39*	·	37
COc1cccc2c1OCC(CN1CCN(CCC(C)C)C(CCO)C1)=C2 (centres undefined)	3	18	-10	-6	0	-11	·	·	·
SMILES	V-ATPase pHluor	tim23-1 inh	TIM10 inh	NLRP3 yeast inh	NALP1 inh	tim10-1 inh	tim10-1 confirm	tim10 confirm	tim23-1 confirm
CNC(=S)/N=C/NOCc1ccc(Cl)cc1Cl	0	58*	51*	20	16	66*	47*	62*	66*
Cc1cccc(N2CCN(C(=O)c3ccc4nc(N5CCCCC5)sc4c3)CC2)c1C	-1	32	15	7	·	3	·	·	·
COc1ccc(NC(=S)N(Cc2ccc(N(C)C)cc2)Cc2ccco2)cc1	-3	37	37	-1	6	36	·	·	·
CC(OC(=O)c1ccco1)C(=O)NC1CCCC1 (centres undefined)	-5	13	-4	19	8	-21	·	·	·
Cc1nn(-c2ccccc2)c2c1C1(C(=O)N3c4c(cccc41)C(C)CC3(C)C)C(C#N)=C(N)O2 (centres undefined)	4	69*	52*	3	-12	75*	73*	43*	78*
CCOc1cc(S(=O)(=O)Nc2ccccc2CC)ccc1Cl	2	33	10	21	-3	26	·	·	·
COC(=O)c1c(S(=O)(=O)N2CCOCC2)c(C)n(C)c1C	-1	6	8	5	10	10	·	·	·
O=C(CCCN1C(=O)/C(=C\c2ccco2)SC1=S)Nc1ccc2ccccc2c1	0	78*	39	44	15	44*	39*	·	70*
Cc1ccc(NC(=O)COc2ccccc2C(=O)Nc2ccccc2)cc1Cl	1	15	28	4	15	10	·	·	·
CCc1cc2c(=O)nc3n(c2s1)Cc1ccccc1/C3=C(/O)c1ccccc1Cl	0	66*	35	17	12	59*	42*	·	40*
COc1cccc(N=Cc2nc(-c3ccccc3)oc2OC(C)=O)c1	1	74*	44*	1	-4	64*	51*	34*	70*
CCCn1nc(NC(=O)c2cccs2)c2cc3ccccc3nc21	-1	52*	24	27	-5	49*	37*	·	51*
O=C1c2ccccc2C(=O)c2c1oc(C(F)(F)F)c2C(=O)c1ccccc1	2	80*	78*	4	-17	80*	72*	92*	76*
CCN(CC)c1ccc(/C=N/NC(=O)c2nnn(-c3nonc3N)c2C(C)C)c(O)c1	1	62*	60*	24	15	72*	16	66*	61*
